In test [1] the target is Gonadotropin-releasing hormone receptor (Homo sapiens) (UniProt P30968). In words: Human gonadotropin-releasing hormone receptor (GnRHR) small molecule agonists, calcium flux assay in GnRHR-HEK293 cells (AID 1920063). Further: nearly all actives have a fitted effect of over 35% in size. Put shortly: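 Intracellular calcium rise is the read-out: engineered human GnRHR HEK293 cells, dye-loaded, are exposed to DMSO-dissolved compounds and fluorescence at Ex/Em 480/540 is tracked for 3 min.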
Sequence of Gonadotropin-releasing hormone receptor (Homo sapiens) (P30968 whole entry, looked up): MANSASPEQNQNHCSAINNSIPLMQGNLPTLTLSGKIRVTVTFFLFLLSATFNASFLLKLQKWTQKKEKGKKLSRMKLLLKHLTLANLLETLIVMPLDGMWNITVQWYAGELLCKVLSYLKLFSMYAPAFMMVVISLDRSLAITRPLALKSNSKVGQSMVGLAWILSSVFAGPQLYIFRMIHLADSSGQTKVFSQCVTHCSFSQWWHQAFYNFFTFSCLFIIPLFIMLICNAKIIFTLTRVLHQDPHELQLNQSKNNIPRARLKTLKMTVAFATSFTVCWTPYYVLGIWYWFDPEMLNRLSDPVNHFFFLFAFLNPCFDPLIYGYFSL
In general terms: A change in cytosolic calcium serves as a functional read-out for many receptors and channels.

The target in test [2] is KiSS-1 receptor (Homo sapiens) (UniProt Q969F8). Description: Human kisspeptin (KISS1R) small molecule agonists, calcium flux assay in KISS1R-HEK293 cells (AID 1920064; active means well fitted activation curve with a large enough effect in the repeat runs). The procedure, abridged: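 Concentration-response testing used 15 concentrations in triplicate on human KISS1R-expressing HEK293 cells. Calcium-dependent fluorescence (Ex/Em 480/540) was followed kinetically for 3 min after compound transfer.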
Sequence of KiSS-1 receptor (Homo sapiens) (Q969F8 whole entry, looked up): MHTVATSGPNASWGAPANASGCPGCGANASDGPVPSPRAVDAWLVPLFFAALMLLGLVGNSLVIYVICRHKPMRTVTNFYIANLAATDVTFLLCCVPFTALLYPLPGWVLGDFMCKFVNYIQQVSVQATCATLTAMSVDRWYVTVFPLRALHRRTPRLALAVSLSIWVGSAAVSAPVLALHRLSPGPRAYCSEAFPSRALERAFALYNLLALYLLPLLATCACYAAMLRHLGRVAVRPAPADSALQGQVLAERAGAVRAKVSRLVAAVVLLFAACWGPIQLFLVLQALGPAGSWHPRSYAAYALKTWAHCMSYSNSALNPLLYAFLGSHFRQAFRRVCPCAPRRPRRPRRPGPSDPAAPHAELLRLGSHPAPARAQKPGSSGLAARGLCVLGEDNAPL

Test [3] in a line: G protein-coupled receptor (GPCR) small molecule agonists, calcium flux assay: HEK293 wild type cell line counter screen (AID 1920065). The procedure, abridged:
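Fluorescence intensity signals activation. After overnight (18 h) culture and a 1 h calcium dye load at 37 C, compounds are added by pin tool and the plate read at 480/540 nm for 3 min in 1 s steps.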

The nature of test [4]: p53 small molecule agonists, cell-based qHTS assay with human liver microsomes (AID 1963577).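 Further: p53 response element beta-lactamase reporter cells with liver microsomes plus NADPH.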 Put shortly: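 HLM-supplemented p53RE-bla reporter assay: 16 h compound exposure at 37 C, microsomes and NADPH each 0.5 mg/mL final, read by fluorescence intensity.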
On the technique in general: Quantitative high-throughput screening tests each substance at several concentrations.

A short description of test [5]: p53 small molecule agonists, cell-based qHTS assay with rat liver microsomes (AID 1963578). Put shortly: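 Quantitative HTS of the Tox21 10K library: p53RE-bla cells, rat liver microsomes plus NADPH at 0.5 mg/mL final each, 16 h at 37 C, beta-lactamase fluorescence detection.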
Test [6] can be described thus: p53 small molecule agonists, cell-based qHTS assay with human liver microsomes: qHTS cell viability counter screen (AID 1963579). Further: nearly all actives have a fitted effect of over 45% in size. The procedure, abridged: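 Viability of p53RE-bla cells is measured as CellTiter-Glo luminescence following a 16 h, 37 C incubation with compound, liver microsomes from human donors and NADPH.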
Test [7] in a line: p53 small molecule agonists, cell-based qHTS assay with rat liver microsomes: qHTS cell viability counter screen (AID 1963580). Further: nearly all actives have a fitted effect of over 45% in size. Put shortly: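 Luminescent ATP readout (CellTiter-Glo, 30 min at room temperature) reports viability of p53RE-bla HCT-116 cells after 16 h at 37 C with test compounds under metabolic activation by rat liver microsomes and NADPH at 0.5 mg/mL final each.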

For test [8], the target named is 5-hydroxytryptamine receptor 2A (Homo sapiens) (UniProt P28223). In words: 5-hydroxytryptamine receptor 2A (HTR2A) small molecule antagonists, cell-based qHTS assay (AID 1963586). Further: nearly all actives have a fitted effect of over 45% in size. Put shortly:
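CHO cells stably expressing human HTR2A were plated for 18 h at 37 C, then loaded with calcium dye for 1 h. Compounds were preincubated 5 min at room temperature before DOI (4 nM solution) was added. Kinetic fluorescence was read for 3 min.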

The target is the same in test [9]. Description: 5-hydroxytryptamine receptor 2A (HTR2A) small molecule agonists, cell-based qHTS assay (AID 1963587). Further: nearly all actives have a fitted effect of over 30% in size. Put shortly:
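HTR2A-CHO cells, plated 18 h at 37 C/5% CO2, dye-loaded 1 h at 37 C; compounds in DMSO added by pin tool (agonist mode). Intracellular calcium flux read as kinetic fluorescence on FDSS over 2 min at 1 s intervals.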

The target in test [10] is Muscarinic acetylcholine receptor M1 (Homo sapiens) (UniProt P11229). Description: Cholinergic receptor muscarinic 1 (CHRM1) small molecule antagonists, cell-based qHTS assay (AID 1963588). Further: nearly all actives have a fitted effect of over 40% in size. Further: potency means the concentration at half of the fitted maximal effect. Put shortly: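 Compounds were tested at 15 concentrations in three independent runs. Dye-loaded CHRM1-CHO cells were exposed 5 min at room temperature before stimulation by acetylcholine added at 50nM. Intracellular calcium was read kinetically on FDSS for 3 min.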
Sequence of Muscarinic acetylcholine receptor M1 (Homo sapiens) (P11229 whole entry, looked up): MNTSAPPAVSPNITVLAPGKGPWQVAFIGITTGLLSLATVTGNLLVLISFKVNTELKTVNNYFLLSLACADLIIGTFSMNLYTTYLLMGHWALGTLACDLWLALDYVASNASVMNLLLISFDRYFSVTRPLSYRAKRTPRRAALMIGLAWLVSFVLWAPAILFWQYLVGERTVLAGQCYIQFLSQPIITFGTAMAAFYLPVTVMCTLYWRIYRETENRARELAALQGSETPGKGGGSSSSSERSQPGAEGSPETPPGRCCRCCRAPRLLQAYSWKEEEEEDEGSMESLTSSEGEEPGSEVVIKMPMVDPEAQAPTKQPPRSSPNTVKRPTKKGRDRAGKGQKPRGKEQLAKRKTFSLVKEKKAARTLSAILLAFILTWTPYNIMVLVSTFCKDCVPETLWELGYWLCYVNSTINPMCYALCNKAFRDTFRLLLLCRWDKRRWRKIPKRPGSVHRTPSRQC

Test [11] shares this target. In words: Cholinergic receptor muscarinic 1 (CHRM1) small molecule agonists, cell-based qHTS assay (AID 1963589). Further: nearly all actives have a fitted effect of over 35% in size. The procedure, abridged:
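Fluorescent calcium dye reports M1 activation in stably transfected CHO cells. Compounds, 15 concentrations, added after 1 h dye loading at 37 C; kinetic reading at 1 sec intervals.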

Test [12] can be described thus: cAMP Responsive Elements (CRE) small molecule agonists, cell-based qHTS assay (AID 1963590). The procedure, abridged: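 Compound exposure lasted 3 h at 37 C/5% CO2 in CRE-bla HEK 293T cells grown in assay medium with 10% dialyzed FBS and 25 mM HEPES. Reporter signal came from LiveBLAzer B/G FRET substrate, 2 h, room temperature.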
The nature of test [13]: cAMP Responsive Elements (CRE) small molecule antagonists, cell-based qHTS assay (AID 1963591; active means well fitted inhibition curve with a large enough effect in the signal ratio in the repeat runs, not every such curve was filed as active; the % refers to the signal ratio). The procedure, abridged: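 Stimulation used NKH477 at a final 0.25 uM for 3 h in compound-treated CRE-bla HEK293T cells, seeded 18 h beforehand. Reporter activity was measured with LiveBLAzer B/G FRET substrate after 2 h at room temperature.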
For test [14], the target named is Beta-2 adrenergic receptor (Homo sapiens) (UniProt P07550). In words: Adrenergic beta2 receptor (ADRB2) small molecule antagonists, cell-based qHTS assay (AID 1963592). Further: series mostly up to about 92 µM; nearly all actives have a fitted effect of over 50% in size. The procedure, abridged:
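Assay format: CHO-ADRB2 cells, 18-20hr seeding at 37C/5% CO2, then compound plus 1nM isoproterenol agonist mix for 0.5hr RT. Homogeneous time-resolved fluorescence cAMP detection after 1hr, expressed as 665/615 nm ratio.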

For test [15] the target is unchanged. In words: Adrenergic beta2 receptor (ADRB2) small molecule agonists, cell-based qHTS assay (AID 1963593).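 Further: CHO cells stably overexpressing human ADRB2.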 The procedure, abridged:
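CHO cells stably over-expressing ADRB2 were plated overnight at 37C, then dosed with compounds plus a stimulation mix containing 100uM IBMX and 25uM Ro-20-1724 for 0.5hr at room temperature. cAMP was measured by HTRF competition, 1hr.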

Test [16] has as its target D(2) dopamine receptor (Homo sapiens) (UniProt P14416). Description: Dopamine D2 receptor (DRD2) small molecule agonists, cell-based qHTS assay (AID 1963594). Further: nearly all actives have a fitted effect of over 35% in size. Put shortly: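 HEK293 cells stably expressing DRD2 were cultured 24 h at 37 C, then given Ro20-1724 (0.1 mM final) and compounds for 10 min at room temperature. NKH477 (200nM) was then added for 30 min. cAMP was read by HTRF.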

Test [17] shares this target. Description: Dopamine D2 receptor (DRD2) small molecule antagonists, cell-based qHTS assay (AID 1963595; active means well fitted inhibition curve with a large enough effect in the signal ratio in the repeat runs, with a control signal flat; the % refers to the signal ratio; further: potency means the concentration at half of the fitted maximal effect). Put shortly:
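Readout: HTRF cAMP, cAMP-d2 competing with cellular cAMP for anti-cAMP cryptate, read after 1 h. Cells: DRD2-HEK293. Conditions: 0.1 mM Ro20-1724, 12 nM quinpirole, 200 nM NKH477, 30 min RT.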

Test [18] is described as follows: p53 small molecule agonists, cell-based qHTS assay: qHTS cell viability counter screen (AID 1963581). Further: nearly all actives have a fitted effect of over 45% in size. Put shortly: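 Luminescence from CellTiter-Glo, reflecting ATP content, serves as the cytotoxicity measure; it is taken after the 2 h reporter substrate step in HCT-116 p53RE-bla cells dosed for 16 h at 37 C.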
Test [19] can be described thus: p53 small molecule agonists, cell-based qHTS assay (AID 1963582; active means well fitted activation curve with a large enough effect in the signal ratio in the repeat runs, not every such curve was filed as active; the % refers to the signal ratio). Put shortly: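 After plating, p53RE-bla cells sat 5 h in the incubator; compounds or DMSO vehicle were pinned in; a 16 h incubation at 37 C followed; FRET substrate was added and, 2 h later at RT, fluorescence was measured.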

Unmarked numbers belong to inactive results. Inconclusive results are not listed. Calls of active or inactive are those of the source. Unless noted, the call rests on the fitted dose curve.

Sequence of D(2) dopamine receptor (Homo sapiens) (P14416 whole entry, looked up): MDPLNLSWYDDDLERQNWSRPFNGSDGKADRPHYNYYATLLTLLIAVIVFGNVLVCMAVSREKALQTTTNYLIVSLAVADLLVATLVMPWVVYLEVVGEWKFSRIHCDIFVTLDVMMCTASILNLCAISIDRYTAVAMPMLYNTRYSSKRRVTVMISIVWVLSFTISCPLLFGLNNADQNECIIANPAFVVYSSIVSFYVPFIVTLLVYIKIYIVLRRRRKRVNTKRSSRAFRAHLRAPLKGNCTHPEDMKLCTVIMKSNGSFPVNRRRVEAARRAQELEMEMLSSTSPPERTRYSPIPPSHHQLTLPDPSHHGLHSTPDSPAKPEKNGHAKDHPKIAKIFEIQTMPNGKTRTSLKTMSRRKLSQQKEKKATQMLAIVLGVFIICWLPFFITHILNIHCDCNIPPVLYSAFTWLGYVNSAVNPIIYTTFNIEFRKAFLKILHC
Sequence of Beta-2 adrenergic receptor (Homo sapiens) (P07550 whole entry, looked up): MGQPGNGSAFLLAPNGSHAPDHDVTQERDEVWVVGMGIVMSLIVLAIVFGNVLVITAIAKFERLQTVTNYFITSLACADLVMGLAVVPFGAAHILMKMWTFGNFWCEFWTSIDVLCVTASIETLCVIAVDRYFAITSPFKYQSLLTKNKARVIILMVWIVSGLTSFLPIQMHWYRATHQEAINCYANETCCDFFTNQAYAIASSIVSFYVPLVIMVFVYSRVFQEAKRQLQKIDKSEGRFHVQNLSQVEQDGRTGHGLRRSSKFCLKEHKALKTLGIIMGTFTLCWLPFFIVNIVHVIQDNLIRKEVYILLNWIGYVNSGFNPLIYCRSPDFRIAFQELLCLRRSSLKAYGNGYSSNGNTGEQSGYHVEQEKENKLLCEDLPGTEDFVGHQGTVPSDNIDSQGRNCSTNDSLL
Sequence of 5-hydroxytryptamine receptor 2A (Homo sapiens) (P28223 whole entry, looked up): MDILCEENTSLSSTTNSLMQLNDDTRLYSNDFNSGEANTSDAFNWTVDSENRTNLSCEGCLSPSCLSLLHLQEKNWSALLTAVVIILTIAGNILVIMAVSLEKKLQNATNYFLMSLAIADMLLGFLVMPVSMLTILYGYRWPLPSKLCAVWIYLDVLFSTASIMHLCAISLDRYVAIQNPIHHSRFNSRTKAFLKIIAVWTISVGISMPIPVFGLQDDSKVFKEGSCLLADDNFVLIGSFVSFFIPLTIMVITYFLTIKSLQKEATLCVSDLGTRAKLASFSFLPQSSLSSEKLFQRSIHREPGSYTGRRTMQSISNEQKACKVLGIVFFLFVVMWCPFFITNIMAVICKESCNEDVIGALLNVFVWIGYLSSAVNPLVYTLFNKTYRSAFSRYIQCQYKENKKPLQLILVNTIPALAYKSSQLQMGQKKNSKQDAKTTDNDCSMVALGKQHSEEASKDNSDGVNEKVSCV

Consider `C=C(C)C(=O)OCCCC`, for which the Potency entry in [1], in test [4], in test [5], in test [6], in [7] and in test [8] was “inactive” throughout. Further, the Potency entry in [9], in test [10], in test [11], in test [12], in [13] and in test [14] was “inactive” each time. Further, the Potency entry in [15], in [16] and in test [17] was “inactive” each time. For the same molecule, the result in test [2] and in test [3] was inactive.

As to `O=NN(CCCl)C(=O)NCCCl`, the Potency entry in test [1], in test [4], in test [5], in [6], in [7] and in [12] was “inactive” in each case. The Potency result in test [13], in [14], in test [15], in [16] and in [17] was “inactive” in each case. Also, the outcome in test [2] and in test [3] was inactive.

On to `CCO`, for which the Potency entry in [1], in test [4], in [5], in test [6], in [18] and in test [19] was “inactive” throughout. Also, the Potency result in [12], in [13], in test [14], in test [16] and in test [17] was “inactive” each time. For the same molecule, the result in test [2] and in test [3] was inactive.

With `COCCCN1CCC(NC(=O)c2cc(Cl)c(N)c3c2OCC3)CC1`, the Potency result in test [1], in [4], in test [5], in test [6], in [7] and in [8] was “inactive” throughout. For the same molecule, the Potency result in test [9], in test [11], in test [12], in test [13], in [14] and in test [15] was “inactive” in each case. Moreover, the Potency entry in [16] and in [17] was “inactive” each time. The result in test [2] and in test [3] was inactive.

`CCCCCCCCCCCSCC(=O)O`: the Potency result in test [1], in test [4], in test [5], in test [6], in test [7] and in test [18] was “inactive” throughout. The Potency entry in [9], in [10], in test [11], in test [14], in test [15] and in [17] was “inactive” in each case. In addition, the outcome in test [2] and in test [3] was inactive.

As to `CC(C)C(=O)OC/C=C/c1ccccc1`, the Potency entry in test [1], in test [4], in test [5], in test [6], in test [19] and in test [8] was “inactive” in each case. Besides, the Potency result in test [9], in test [10], in [11], in [12], in test [14] and in test [15] was “inactive” each time. The Potency result in test [17] was “inactive”. Besides, the result in test [2] and in [3] was inactive.

With `CC(C)(C)NCCNC(C)(C)C`, the Potency entry in [1], in test [4], in test [5], in test [6], in test [7] and in test [19] was “inactive” each time. The Potency entry in [8], in test [9], in [11], in test [12], in [13] and in test [14] was “inactive” each time. Moreover, the Potency result in [16] and in test [17] was “inactive” in each case. Further, the result in test [2] and in [3] was inactive.

As to `CN1CCCCC1CCN1c2ccccc2Sc2ccc(S(C)=O)cc21` (stereo not given), the Potency result in [1], in test [4], in [5], in test [6], in [7] and in test [19] was “inactive” each time. Further, the Potency entry in test [9], in test [11], in test [12], in test [14], in [15] and in test [16] was “inactive” each time. Further, the result in test [2] and in test [3] was inactive. The results for the Potency in test [10] and in test [17] were 0.0103 µM (active) and 1.88 µM (active), respectively.

Values taken from PubChem BioAssay (Tox21).
